Laboratory results reported in PubChem BioAssay (NCATS).
Values joined by “and” are separate entries in the source; they are usually repeats but may differ in a detail not shown here. Identical values can stand only once. Results filed as inconclusive are left out. Where a structure was tested more than once in an assay, its records may differ in their call. Active and inactive are the calls of the source. Unless noted, the call rests on the fitted dose curve; in most records, active means well fitted curve in the direction sought with a large enough effect; inconclusive means small, poorly fitted or top-dose-only effect, or another doubt; inactive means no such curve, though single readings can be large; an effect the other way counts as inactive or inconclusive.

Legend:
[1] = Cell Viability - BJ (AID 421; calls by dose curve;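 further: potency means the concentration at half of the fitted maximal effect; cells exposed to compound for 40 hours at 37 °C before readout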); settings: BJ fibroblast viability, qHTS
Method in brief: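 Cytotoxicity as drop in intracellular ATP (CellTiter-Glo, 20 min RT) after 40 hr compound exposure of BJ fibroblasts at 37 °C. Titrations scaled between DMSO and 100 uM tamoxifen, Hill-fitted for AC50.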

[2] = Cell Viability - MRC5 (AID 434; calls by dose curve;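 further: potency means the concentration at half of the fitted maximal effect; potency reflects cytotoxicity seen as loss of intracellular ATP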); settings: MRC5 lung fibroblast viability, qHTS
Method in brief: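 MRC5 normal human lung fibroblasts (1500/well) were treated with compounds for 40 hr at 37 °C in complete medium, and viable cells were measured as intracellular ATP by CellTiter-Glo luminescence. AC50 came from Hill fits, normalized to DMSO and 100 uM tamoxifen.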

[3] = Cell Viability - N2a (AID 540); settings: N2a mouse neuroblastoma cell viability; activity change, negative = cytotoxicity: at 92.2 µM (top of the series); further: nearly all actives have a fitted effect of over 45% in size; further: potency means the concentration at half of the fitted maximal effect;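 on activity change, negative = cytotoxicity: plate controls were DMSO alone for no effect and tamoxifen control for full effect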
Method in brief: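 Luminescent ATP signal (CellTiter-Glo, 20 min at room temperature) served as the viability read-out after N2a cells were treated with compounds for 40 hours at 37 °C. Concentration-response data were fitted to the Hill equation for AC50.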

[4] = Cell Viability - SH-SY5Y (AID 544); settings: SH-SY5Y neuroblastoma cell viability; viability change, negative = cytotoxic: at 92.2 µM (top of the series); further: nearly all actives have a fitted effect of over 55% in size; further: potency means the concentration at half of the fitted maximal effect
Method in brief: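 Luminescent ATP read-out (CellTiter-Glo) measures loss of viable SH-SY5Y neuroblastoma cells after 40 hr compound exposure at 37 °C. AC50 values derive from standard Hill modelling of qHTS concentration-response data.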

[5] = Cell Viability - Renal Proximal Tubule (AID 545); settings: renal proximal tubule cells viability; activity change, negative = cytotoxicity: at 91.7 µM (top of the series) unless noted; further: nearly all actives have a fitted effect of over 40% in size; further: potency means the concentration at half of the fitted maximal effect
Method in brief: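 Rat renal proximal tubule primary cells, 1000/well, exposed to compounds for 40 hr at 37 °C in complete medium; cellular ATP read by CellTiter-Glo luminescence. AC50 from concentration-response fitted with standard Hill equation.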

[6] = Cell Viability - Mesenchymal (AID 546); settings: mesenchymal cells viability, qHTS; activity change, negative = cytotoxicity: at 91.7 µM (top of the series);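 further: cells exposed to compound for 40 hours before reading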; further: potency means the concentration at half of the fitted maximal effect
Method in brief: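 Normal human renal glomerulus-derived kidney mesenchymal cells, 1000 per well in complete medium, were treated with compounds for 40 hr at 37 °C. Viability was read as intracellular ATP by CellTiter-Glo luminescence; AC50 values came from Hill-equation fits of qHTS concentration-response data.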

[7] = Cellular Toxicity (caspase-3) HepG2 (AID 654); settings: HepG2 caspase-3 activation, luminescence, 0% = DMSO only, 100% = tamoxifen; series mostly up to 92.2 µM;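 further: cells exposed to compound for 16 hours before reading; 0% = DMSO alone and 100% = caspase signal from 100 µM tamoxifen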
Method in brief: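 Cells plated 5 hr at 37 °C, compound added, incubated 16 hr at 37 °C. Caspase-Glo 3/7 reagent followed, 20 min at room temperature, then luminescence read. Activation scored as signal increase; AC50 from Hill fit.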

[8] = Cellular Toxicity (caspase-3) Renal Proximal Tubule (AID 667); settings: renal proximal tubule cells; at 91.7 µM (top of the series) unless noted;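 further: cells exposed to compound for 16 hours at 37 °C before detection; 0% = DMSO basal and 100% = 10 µM staurosporine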
Method in brief: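 Freshly isolated primary rat kidney proximal tubule cells, 1000/well, treated 16 hr at 37 °C, then Caspase-Glo 3/7 luminescence after 1 hr. Normalized to DMSO and 10 uM staurosporine; AC50 from Hill fit.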

[9] = MultiTox-Fluor Cytotoxicity Assay - LYMP1-002 - Live Cells (AID 955); settings: LYMP1-002 lymphoblastoid live-cell protease fluorescence viability; series mostly up to 46.1 µM; further: potency means the concentration at half of the fitted maximal effect; on viability change, negative = cytotoxic: on the % scale 0 is the no-effect control and ±100 the full control effect
Method in brief: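 Read-out is live-cell protease activity (cell-permeant GF-AFC substrate, fluorescence Ex/Em=405/510), where a decrease indicates acute toxicity. Human lymphoblastoid cells were treated 16 hours at 37 C in a concentration series, and AC50 values came from standard Hill modelling.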

[10] = MultiTox-Fluor Cytotoxicity Assay - LYMP1-003 - Live Cells (AID 962); settings: LYMP1-003 lymphoblastoid cells, MultiTox-Fluor live-cell protease fluorescence; series mostly up to 92.2 µM; further: potency means the concentration at half of the fitted maximal effect
Method in brief: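 qHTS, 1536-well; 2500 cells/well LYMP1-003; 5 hr 37 C settle; cpd 16 hr 37 C; MultiTox-Fluor reagent 60 min RT; live-cell protease fluor. 405/510; Hill-fit AC50; tetraoctylammonium bromide pos. ctrl.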

[11] = Cell Viability - LYMP2-008 (AID 980); settings: LYMP2-008 lymphoblastoid cell viability, qHTS; series mostly up to 92.2 µM; further: nearly all actives have a fitted effect of over 60% in size; further: potency means the concentration at half of the fitted maximal effect;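 on activity change, negative = cytotoxicity: cells exposed to compound for 24 h at 37 °C; on the % scale 0 is the no-effect control and ±100 the full control effect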
Method in brief: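 qHTS, human lymphoblastoid line, 2500 cells/well; 5 hr preincubation, 24 hr compound, 37 C. CellTiter-Glo ATP luminescence. AC50 via Hill equation. Tetraoctylammonium bromide positive control.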

[12] = biological target: Tumor necrosis factor (Homo sapiens) (UniProt P01375); test: qHTS assay to identify small molecules that stimulate Tumor Necrosis Factor-alpha (TNF-alpha) secretion (AID 651757; active means well fitted curve in the direction sought with a large enough effect in the signal ratio; the % refers to the signal ratio; further: 0% is about no effect); settings: Human cells, HTRF 665/615 ratio; series mostly up to 92.2 µM
Chain of Tumor necrosis factor (Homo sapiens) (P01375 whole entry, looked up): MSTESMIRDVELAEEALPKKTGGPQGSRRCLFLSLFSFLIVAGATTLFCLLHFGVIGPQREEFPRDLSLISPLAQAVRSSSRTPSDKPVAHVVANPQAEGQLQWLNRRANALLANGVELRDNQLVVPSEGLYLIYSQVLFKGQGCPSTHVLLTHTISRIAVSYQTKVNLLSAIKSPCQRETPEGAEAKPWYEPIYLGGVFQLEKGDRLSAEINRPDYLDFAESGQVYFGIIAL
Method in brief: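 Read-out is HTRF, a TR-FRET sandwich of cryptate- and XL665-labeled anti-TNF-alpha antibodies detecting cytokine secreted by THP-1 cells. Cells had been incubated with test compounds at 37 C for 17 hrs beforehand.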

[13] = qHTS assay for environmental chemicals that activate the Aryl hydrocarbon Receptor (AhR) signaling pathway (AID 651777); settings: 1A2-DRE human hepatoma cells, luciferase, 24 h; activation: stronger effect = higher value; further: nearly all actives have a fitted effect of over 15% in size; further: potency means the concentration at half of the fitted maximal effect; on activation: % of control where 0% means no effect
Method in brief: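 Induction of CYP1A2 transcription through AhR is detected by luciferase in 1A2-DRE hepatoma cells. Compounds or DMSO act for 24 hr at 37 C before a 30 min One-Glo step at room temperature.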

[14] = biological target: Peroxisome proliferator-activated receptor alpha (Homo sapiens) (UniProt Q07869); test: qHTS assay for small molecule agonists of the peroxisome proliferator-activated receptor alpha (PPARalpha) signaling pathway (AID 651778); settings: PathHunter PPARalpha complementation, chemiluminescence, 6 h; max response: stronger effect = higher value; further: % of control where 0% means no effect
Chain of Peroxisome proliferator-activated receptor alpha (Homo sapiens) (Q07869 whole entry, looked up): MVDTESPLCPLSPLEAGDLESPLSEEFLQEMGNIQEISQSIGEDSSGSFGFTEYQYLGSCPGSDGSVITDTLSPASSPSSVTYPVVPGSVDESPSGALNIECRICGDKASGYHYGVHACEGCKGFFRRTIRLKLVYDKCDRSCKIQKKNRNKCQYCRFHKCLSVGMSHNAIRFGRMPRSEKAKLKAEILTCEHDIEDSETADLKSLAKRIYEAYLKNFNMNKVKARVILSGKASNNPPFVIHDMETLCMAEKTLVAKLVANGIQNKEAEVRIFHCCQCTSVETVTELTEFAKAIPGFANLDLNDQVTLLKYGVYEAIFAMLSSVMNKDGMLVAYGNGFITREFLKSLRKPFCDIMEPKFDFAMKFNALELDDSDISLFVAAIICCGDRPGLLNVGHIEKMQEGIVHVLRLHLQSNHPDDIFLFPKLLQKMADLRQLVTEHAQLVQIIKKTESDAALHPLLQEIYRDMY
Method in brief: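 Cells plated at 2,000/well and held overnight at 37 C, 5% CO2, then compound added by pin tool for 6 hr; after PathHunter detection reagent and 60 min at room temperature, chemiluminescence from enzyme complementation was read.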

[15] = qHTS assay for small molecule agonists of the antioxidant response element (ARE) signaling pathway measured by Nrf2-dependant transcriptional activity - cell viability counter screen (AID 720653; active means well fitted curve in the direction sought with a large enough effect in the repeat runs; an effect the other way counts as inactive or inconclusive; further: potency means the concentration at half of the fitted maximal effect; on max response: on the % scale 0 is the no-effect control and ±100 the full control effect); settings: ARE-bla HepG2 viability, CellTiter-Glo ATP luminescence, 16 h; max response: stronger effect = lower value
Method in brief: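 ARE-bla HepG2 cells (2,000/well) rested 5 hrs at 37C/5% CO2, then exposed to compounds in DMSO for 16 hrs. Viability was read in the same wells as intracellular ATP by luminescence, 30 min at room temperature after reagent addition.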

[16] = biological target: Alpha-galactosidase (Coffea arabica) (UniProt Q42656); test: Counterscreen for Glucocerebrosidase Inhibitors: qHTS Assay for Coffee Bean alpha-Galactosidase at pH 4.5 (AID 957); settings: purified coffee bean alpha-galactosidase, fluorogenic substrate; series mostly up to 76.9 µM;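 further: plate controls were enzyme alone for no effect and no enzyme for full effect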
Chain of Alpha-galactosidase (Coffea arabica) (Q42656 whole entry, looked up): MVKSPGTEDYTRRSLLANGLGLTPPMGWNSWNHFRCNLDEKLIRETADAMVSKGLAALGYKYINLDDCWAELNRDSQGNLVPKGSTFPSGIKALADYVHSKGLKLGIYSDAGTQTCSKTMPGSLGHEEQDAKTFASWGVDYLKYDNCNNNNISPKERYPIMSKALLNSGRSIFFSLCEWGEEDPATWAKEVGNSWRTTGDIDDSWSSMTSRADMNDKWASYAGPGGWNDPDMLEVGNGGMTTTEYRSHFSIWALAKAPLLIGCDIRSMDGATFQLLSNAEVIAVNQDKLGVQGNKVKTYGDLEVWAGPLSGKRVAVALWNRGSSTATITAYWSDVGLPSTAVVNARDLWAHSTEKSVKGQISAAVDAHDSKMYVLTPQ
Method in brief: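 Coffee bean alpha-galactosidase 2 nM, substrate 4-MU-alpha-Gal 80 uM, pH 4.5 citrate/Tween-20, 20 min RT. Cpd titration 0.7 nM–77 uM. Stop pH 10, fluorescence 365/440 nm; Hill-equation AC50.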

[17] = biological target: Alpha-galactosidase (Coffea arabica) (UniProt Q42656); test: Counterscreen for Glucocerebrosidase Inhibitors: qHTS Assay for Coffee Bean alpha-Galactosidase at pH 5.9 (AID 998); settings: coffee bean alpha-galactosidase enzyme assay; series mostly up to 76.9 µM;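 further: plate controls were uninhibited enzyme for no effect and no-enzyme basal signal for full effect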
Method in brief: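 Green coffee bean enzyme (2 nM final) was incubated with compounds (0.7 nM–77 uM) and 4-methylumbelliferyl alpha-D-galactopyranoside (80 uM) in citrate buffer pH 5.9, 20 min at room temperature. High-pH stop; fluorescence 365/440 nm; AC50 from Hill fits.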

[18] = Cell Viability - Hek293 (AID 427;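 active means compounds whose dose-response curve shows a full or clear partial loss of cell viability, called from curve shape rather than a numeric limit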;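 further: potency means the concentration at half of the fitted maximal effect; cells exposed to compound for 40 hours at 37 °C before reading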); settings: qHTS
Method in brief: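 Luminescent ATP content (CellTiter-Glo, 20 min at room temperature) was measured after a 40 hr, 37 °C compound exposure of HEK293 cells. AC50 values came from Hill-equation fits of qHTS concentration-response data normalized to DMSO and 100 uM tamoxifen.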

[19] = biological target: Glucocorticoid receptor (Homo sapiens) (UniProt P04150); test: GR-GFP Redistribution (AID 450;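 active means compounds whose dose series gives a full or clear partial fitted curve of increased nuclear translocation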; further: potency means the concentration at half of the fitted maximal effect); settings: U2OS GR-GFP nuclear translocation, laser cytometry, 2 h
Chain of Glucocorticoid receptor (Homo sapiens) (P04150 whole entry, looked up): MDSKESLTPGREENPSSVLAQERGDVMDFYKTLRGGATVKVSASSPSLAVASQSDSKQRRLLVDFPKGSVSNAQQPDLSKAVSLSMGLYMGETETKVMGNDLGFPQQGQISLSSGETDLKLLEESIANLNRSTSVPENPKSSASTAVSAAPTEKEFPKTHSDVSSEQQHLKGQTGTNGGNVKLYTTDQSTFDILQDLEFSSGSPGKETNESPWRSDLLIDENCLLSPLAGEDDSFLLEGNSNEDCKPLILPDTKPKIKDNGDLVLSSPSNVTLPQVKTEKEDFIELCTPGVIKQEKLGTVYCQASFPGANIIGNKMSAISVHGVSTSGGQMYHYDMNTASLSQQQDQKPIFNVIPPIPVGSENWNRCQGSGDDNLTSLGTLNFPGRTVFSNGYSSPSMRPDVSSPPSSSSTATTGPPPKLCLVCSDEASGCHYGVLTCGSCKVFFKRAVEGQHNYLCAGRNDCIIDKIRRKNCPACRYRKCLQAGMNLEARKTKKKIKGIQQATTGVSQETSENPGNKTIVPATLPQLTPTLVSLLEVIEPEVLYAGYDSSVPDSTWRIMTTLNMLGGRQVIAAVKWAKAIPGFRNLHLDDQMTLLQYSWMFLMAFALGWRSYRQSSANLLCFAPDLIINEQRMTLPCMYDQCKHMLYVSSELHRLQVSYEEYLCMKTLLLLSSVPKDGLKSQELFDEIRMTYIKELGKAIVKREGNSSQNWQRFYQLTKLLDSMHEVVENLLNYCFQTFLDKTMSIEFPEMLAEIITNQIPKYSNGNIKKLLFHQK

C(=NC1CCCCC1)=NC1CCCCC1
active: Potency [3] 10 µM | Potency [11] 50.1 µM | Potency [15] 7.94 µM
inactive: Potency [1] > 92 µM | Potency [2] > 92 µM | Potency [4] | Potency [5] | Potency [6] | outcome [7] | caspase-3 activation [8] 5.14% | Potency [9] | Potency [10] | Potency [12] | activation [13] 2.78% and 1.69% | max response [14] -9.68% and -4.28%

C[C@@H]1O[C@@H](O[C@H]2C[C@@H](O)[C@]3(CO)[C@@H]4[C@@H](O)C[C@]5(C)[C@H](C6=CC(=O)OC6)CC[C@@]5(O)[C@H]4CC[C@@]3(O)C2)[C@H](O)[C@H](O)[C@@H]1O
inactive: outcome [16] | outcome [17]

Oc1c(Cl)cc(Cl)cc1Cl
inactive: Potency [1] > 92 µM | Potency [18] > 92 µM | Potency [2] > 92 µM | activation [13] 0.15% and 1.58% | max response [15] -6.96% and -8.43%

O=C1C2(Cl)C3(Cl)C4(Cl)C(Cl)(Cl)C5(Cl)C3(Cl)C1(Cl)C5(Cl)C24Cl (configuration not stated)
active: Potency [1] 26.8 µM and 61.3 µM | Potency [18] 30.2 µM and 47.2 µM | Potency [2] 39.7 µM and 48.6 µM | Potency [3] 31.6 µM and 39.8 µM | Potency [4] 31.6 µM | viability change, negative = cytotoxic [4] -93.4% | Potency [5] 31.6 µM | activity change, negative = cytotoxicity [5] -88.2% | Potency [6] 31.6 µM | activity change, negative = cytotoxicity [6] -92.3% | Potency [9] 31.6 µM | Potency [10] 39.8 µM and 50.1 µM | Potency [11] 50.1 µM | Potency [15] 50.1 µM
inactive: caspase-3 activation [8] -3.9% | Potency [12] | activation [13] 0.0088% and 4.7% | max response [14] 6.14% and 11.6% and 6.69% | max response [15] 5.47%

COP(=O)(OC)O/C(=C\Cl)c1cc(Cl)c(Cl)cc1Cl
inactive: Potency [1] > 92 µM | Potency [2] > 92 µM | Potency [5] | Potency [6] | outcome [7] | caspase-3 activation [8] 2.58% [at 91.7 µM, primary cells freshly taken from rat, solvent-only wells 0%, staurosporine 100%] | Potency [9] | Potency [10] | Potency [11] | Potency [12] | activation [13] 0.406% | max response [14] -3% | max response [15] -14.8%
active: viability change, negative = cytotoxic [4] -89.6%

[CH3][Hg][Cl]
active: Potency [1] 26.7 µM | Potency [18] 33.3 µM | Potency [2] 25.3 µM | Potency [3] 10 µM | Potency [4] 2.51 µM | activity change, negative = cytotoxicity [5] -104% | Potency [6] 6.31 µM | Potency [9] 12.6 µM | Potency [10] 20 µM | Potency [11] 5.01 µM | Potency [15] 25.1 µM
inactive: outcome [7] | caspase-3 activation [8] -5.2% | Potency [12] | activation [13] 1.1% | max response [14] -12.7%

CCOc1ccc(-n2c(O)c(C=Nc3ccc(N(CC)CC)cc3)c(=O)[nH]c2=O)cc1
inactive: Potency [19] > 20.6 µM

CN(C)c1ccc(N=O)cc1
active: Potency [18] 47.4 µM | Potency [2] 42.1 µM | Potency [3] 31.6 µM | Potency [4] 1.26 µM | Potency [5] 15.8 µM | Potency [6] 31.6 µM | Potency [9] 5.01 µM | Potency [10] 6.31 µM | Potency [11] 1.26 µM | Potency [13] 70.8 µM
inactive: Potency [1] > 92 µM | outcome [7] | caspase-3 activation [8] -9.93% | max response [14] -3.57%

O=[N+]([O-])C(Br)Br
active: activity change, negative = cytotoxicity [3] -119% | viability change, negative = cytotoxic [4] -98.3% | Potency [11] 12.6 µM
inactive: Potency [18] > 92 µM | Potency [5] | outcome [7] | caspase-3 activation [8] 2.88% | Potency [9] | Potency [10] | Potency [12] | activation [13] 1.61% | max response [14] -3.58% | max response [15] -11.4%

CC(=O)[O-].CC(=O)[O-].O.O.[Cd+2]
inactive: Potency [1] > 92 µM | Potency [2] > 92 µM | outcome [7] | caspase-3 activation [8] -14.3% [at 91.7 µM, primary cells freshly taken from rat, solvent-only wells 0%, staurosporine 100%] | Potency [9] | Potency [10] | Potency [12] | activation [13] 1.94% | max response [14] -7.81%
active: activity change, negative = cytotoxicity [3] -111% | Potency [5] 25.1 µM [primary cells of rat origin] | Potency [11] 50.1 µM | Potency [15] 10 µM
